# Measured values taken from paper PMC5540273 (PLoS ONE, 2017).
# Read-outs that look alike come from different tables or passages of the source.
# Columns and labels:
# FYN = conditions: concentration: 1 μM,replicates: in singlicate; n = 1
# GAK = conditions: concentration: 1 μM,replicates: in singlicate; n = 1
# GCN2(Kin.Dom.2,S808G) = system: T1, GCN2(Kin.Dom.2,S808G); conditions: concentration: 1 μM,replicates: in singlicate; n = 1
# T1 construct: gene EIF2AK4
# GRK1 = conditions: concentration: 1 μM,replicates: in singlicate; n = 1
# GRK2 = system: T2, GRK2; conditions: concentration: 1 μM,replicates: in singlicate; n = 1
# T2 construct: gene ADRBK1
# GRK3 = system: T3, GRK3; conditions: concentration: 1 μM,replicates: in singlicate; n = 1
# T3 construct: gene ADRBK2
# GRK4 = conditions: concentration: 1 μM,replicates: in singlicate; n = 1
# GRK7 = conditions: concentration: 1 μM,replicates: in singlicate; n = 1
# GSK3A = conditions: concentration: 1 μM,replicates: in singlicate; n = 1
# GSK3B = conditions: n = 1
# HASPIN = system: T4, HASPIN; conditions: concentration: 1 μM,replicates: in singlicate; n = 1
# T4 construct: gene GSG2
# HCK = conditions: concentration: 1 μM,replicates: in singlicate; n = 1
# HIPK1 = conditions: concentration: 1 μM,replicates: in singlicate; n = 1
# HIPK2 = conditions: concentration: 1 μM,replicates: in singlicate; n = 1
# HIPK3 = conditions: concentration: 1 μM,replicates: in singlicate; n = 1
# HIPK4 = conditions: concentration: 1 μM,replicates: in singlicate; n = 1
# HPK1 = conditions: concentration: 1 μM,replicates: in singlicate; n = 1
# HUNK = conditions: concentration: 1 μM,replicates: in singlicate; n = 1
# ICK = conditions: concentration: 1 μM,replicates: in singlicate; n = 1
# IGF1R = conditions: concentration: 1 μM,replicates: in singlicate; n = 1
# [1] = concentration: 1 μM,replicates: in singlicate
# 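Note: KINOMEscan kinase panel screen.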
smiles,measurement,setting,value
Cn1ccc2ncnc(Oc3ccc(NC(=O)Nc4ccnc(C(F)(F)F)c4)c(Cl)c3)c21,%Inh,FYN,0%
same,%Inh,GAK,0%
same,%Inh,"GCN2(Kin.Dom.2,S808G)",10%
same,%Inh,GRK1,0%
same,%Inh,GRK2,0%
same,%Inh,GRK3,29%
same,%Inh,GRK4,100%
same,%Inh,GRK7,0%
same,%Inh,GSK3A,11%
same,%Inh,GSK3B; [1],0%
same,%Inh,HASPIN,9%
same,%Inh,HCK,0%
same,%Inh,HIPK1,35%
same,%Inh,HIPK2,0%
same,%Inh,HIPK3,0%
same,%Inh,HIPK4,0%
same,%Inh,HPK1,0%
same,%Inh,HUNK,8%
same,%Inh,ICK,0%
same,%Inh,IGF1R,2%
CN(c1ccc2c(c1)nc(NCc1ccc(F)cc1)n2C)c1ccnc(Nc2ccc(CS(C)(=O)=O)cc2)n1.Cl [GW813244],%Inh,FYN,74%
same,%Inh,GAK,15%
same,%Inh,"GCN2(Kin.Dom.2,S808G)",68%
same,%Inh,GRK1,27%
same,%Inh,GRK2,0%
same,%Inh,GRK3,0%
same,%Inh,GRK4,0%
same,%Inh,GRK7,0%
same,%Inh,GSK3A,14%
same,%Inh,GSK3B; [1],11%
same,%Inh,HASPIN,28%
same,%Inh,HCK,47%
same,%Inh,HIPK1,53%
same,%Inh,HIPK2,25%
same,%Inh,HIPK3,47%
same,%Inh,HIPK4,79%
same,%Inh,HPK1,60%
same,%Inh,HUNK,5%
same,%Inh,ICK,7%
same,%Inh,IGF1R,13%
Cn1ccc2ncnc(Oc3ccc(NC(=O)Nc4cncc(C(F)(F)F)c4)c(Cl)c3)c21,%Inh,FYN,0%
same,%Inh,GAK,0%
same,%Inh,"GCN2(Kin.Dom.2,S808G)",0%
same,%Inh,GRK1,4%
same,%Inh,GRK2,0%
same,%Inh,GRK3,0%
same,%Inh,GRK4,11%
same,%Inh,GRK7,0%
same,%Inh,GSK3A,0%
same,%Inh,GSK3B; [1],0%
same,%Inh,HASPIN,0%
same,%Inh,HCK,14%
same,%Inh,HIPK1,10%
same,%Inh,HIPK2,0%
same,%Inh,HIPK3,0%
same,%Inh,HIPK4,0%
same,%Inh,HPK1,0%
same,%Inh,HUNK,0%
same,%Inh,ICK,0%
same,%Inh,IGF1R,0%
O=C(Nc1cccc(Oc2ccc3nccn3n2)c1)Nc1cccc(C(F)(F)F)c1,%Inh,FYN,31%
same,%Inh,GAK,4%
same,%Inh,"GCN2(Kin.Dom.2,S808G)",27%
same,%Inh,GRK1,0%
same,%Inh,GRK2,0%
same,%Inh,GRK3,0%
same,%Inh,GRK4,1%
same,%Inh,GRK7,0%
same,%Inh,GSK3A,0%
same,%Inh,GSK3B; [1],0%
same,%Inh,HASPIN,0%
same,%Inh,HCK,27%
same,%Inh,HIPK1,7%
same,%Inh,HIPK2,33%
same,%Inh,HIPK3,1%
same,%Inh,HIPK4,17%
same,%Inh,HPK1,0%
same,%Inh,HUNK,22%
same,%Inh,ICK,0%
same,%Inh,IGF1R,3%
CSc1nccc(-c2c(-c3ccc(F)cc3)ncn2CCCN2CCOCC2)n1.Cl [SB-217146],%Inh,FYN,0%
same,%Inh,GAK,6%
same,%Inh,"GCN2(Kin.Dom.2,S808G)",0%
same,%Inh,GRK1,45%
same,%Inh,GRK2,0%
same,%Inh,GRK3,11%
same,%Inh,GRK4,10%
same,%Inh,GRK7,0%
same,%Inh,GSK3A,0%
same,%Inh,GSK3B; [1],18%
same,%Inh,HASPIN,0%
same,%Inh,HCK,14%
same,%Inh,HIPK1,40%
same,%Inh,HIPK2,0%
same,%Inh,HIPK3,8%
same,%Inh,HIPK4,0%
same,%Inh,HPK1,0%
same,%Inh,HUNK,13%
same,%Inh,ICK,0%
same,%Inh,IGF1R,0%
O=C(Nc1cccc(C(F)(F)F)c1)c1cccc(Oc2ccc3nccn3n2)c1,%Inh,FYN,62%
same,%Inh,GAK,0%
same,%Inh,"GCN2(Kin.Dom.2,S808G)",0%
same,%Inh,GRK1,9%
same,%Inh,GRK2,0%
same,%Inh,GRK3,35%
same,%Inh,GRK4,10%
same,%Inh,GRK7,0%
same,%Inh,GSK3A,0%
same,%Inh,GSK3B; [1],2%
same,%Inh,HASPIN,0%
same,%Inh,HCK,52%
same,%Inh,HIPK1,0%
same,%Inh,HIPK2,8%
same,%Inh,HIPK3,20%
same,%Inh,HIPK4,65%
same,%Inh,HPK1,0%
same,%Inh,HUNK,0%
same,%Inh,ICK,31%
same,%Inh,IGF1R,20%
Cc1ccc2c(-c3ccnc(Nc4ccc(C(F)(F)F)cc4)n3)cnn2n1 [GW819776],%Inh,FYN,9%
same,%Inh,GAK,0%
same,%Inh,"GCN2(Kin.Dom.2,S808G)",3%
same,%Inh,GRK1,28%
same,%Inh,GRK2,0%
same,%Inh,GRK3,3%
same,%Inh,GRK4,21%
same,%Inh,GRK7,0%
same,%Inh,GSK3A,74%
same,%Inh,GSK3B; [1],36%
same,%Inh,HASPIN,12%
same,%Inh,HCK,30%
same,%Inh,HIPK1,89%
same,%Inh,HIPK2,80%
same,%Inh,HIPK3,79%
same,%Inh,HIPK4,43%
same,%Inh,HPK1,0%
same,%Inh,HUNK,0%
same,%Inh,ICK,66%
same,%Inh,IGF1R,7%
COc1cc2nccc(Nc3ccc(Oc4ccccc4)cc3)c2cc1OC.Cl [GI261656],%Inh,FYN,86%
same,%Inh,GAK,0%
same,%Inh,"GCN2(Kin.Dom.2,S808G)",5%
same,%Inh,GRK1,0%
same,%Inh,GRK2,0%
same,%Inh,GRK3,24%
same,%Inh,GRK4,0%
same,%Inh,GRK7,0%
same,%Inh,GSK3A,6%
same,%Inh,GSK3B; [1],13%
same,%Inh,HASPIN,29%
same,%Inh,HCK,97.6%
same,%Inh,HIPK1,0%
same,%Inh,HIPK2,0%
same,%Inh,HIPK3,11%
same,%Inh,HIPK4,0%
same,%Inh,HPK1,2%
same,%Inh,HUNK,9%
same,%Inh,ICK,0%
same,%Inh,IGF1R,0%
COc1cccc(C2=C(Nc3cccc(Cl)c3)C(=O)NC2=O)c1 [SB-341556],%Inh,FYN,25%
same,%Inh,GAK,12%
same,%Inh,"GCN2(Kin.Dom.2,S808G)",0%
same,%Inh,GRK1,27%
same,%Inh,GRK2,0%
same,%Inh,GRK3,22%
same,%Inh,GRK4,27%
same,%Inh,GRK7,0%
same,%Inh,GSK3A,70%
same,%Inh,GSK3B; 1 µM,35%
same,%Inh,HASPIN,0%
same,%Inh,HCK,0%
same,%Inh,HIPK1,19%
same,%Inh,HIPK2,0%
same,%Inh,HIPK3,33%
same,%Inh,HIPK4,0%
same,%Inh,HPK1,47%
same,%Inh,HUNK,0%
same,%Inh,ICK,33%
same,%Inh,IGF1R,7%
COC(=O)Nc1nc2cc(Oc3ccc(NC(=O)Nc4cc(C(F)(F)F)ccc4Cl)cc3)ccc2[nH]1.Cl [GW697465],%Inh,FYN,9%
same,%Inh,GAK,0%
same,%Inh,"GCN2(Kin.Dom.2,S808G)",8%
same,%Inh,GRK1,0%
same,%Inh,GRK2,0%
same,%Inh,GRK3,65%
same,%Inh,GRK4,0%
same,%Inh,GRK7,0%
same,%Inh,GSK3A,12%
same,%Inh,GSK3B; [1],0%
same,%Inh,HASPIN,13%
same,%Inh,HCK,0%
same,%Inh,HIPK1,0%
same,%Inh,HIPK2,0%
same,%Inh,HIPK3,3%
same,%Inh,HIPK4,86%
same,%Inh,HPK1,63%
same,%Inh,HUNK,17%
same,%Inh,ICK,0%
same,%Inh,IGF1R,0%
